ST2 IL33 inh: inhibitors of human ST2 (IL1RL1) binding to IL-33, primary screen, biochemical, AlphaLISA; AID 1259354, 2018; AlphaLISA ST2-Fc/biotin-IL-33 interaction, 1 h; 2.3% of 78,000 active; inhibition, % for hits at 17 µM; in the data active = inhibition above about 30%
Each line names hits and unclear results; the compound was inactive in the other large screens. The entries come from a sample that favours hits as a whole.

CCOC(=O)c1ccc(N2CSC3=C(C#N)C(c4ccccc4F)CC(=O)N3C2)cc1 (centres undefined)	none
COc1cccc(C2CC(c3ccc(Br)cc3)=NN2C(=O)CCCC(=O)O)c1OC (centres undefined)	none
Cc1[nH]nc(CCC(=O)NC2CC(=O)N(Cc3cccc(F)c3)C2)c1C (centres undefined)	none
Cc1cc(C)nc(NC(=O)c2ccccc2F)c1	ST2 IL33 inh 30.0%
NS(=O)(=O)c1ccc(NC(=O)c2cccc([N+](=O)[O-])c2)cc1	none
C=C(C)CN(CC)Cc1ccc(-c2ccccc2[N+](=O)[O-])o1	ST2 IL33 inh 33%
COc1ccc(NC(=O)c2noc3c2CCCCC3)cc1	none
CO[C@H]1[C@H](NC(=O)c2cccc(F)c2)c2ccccc2C12CCN(Cc1nc(C(C)C)cs1)CC2	none
N#CC1=C(N)OC2=C(C(=O)CC(c3ccccc3)C2)C1c1cccc(Cl)c1Cl (centres undefined)	none
COc1ccc2cc3cc(C(=O)Nc4ccc(F)cc4F)sc3nc2c1	ST2 IL33 inh 35.0%
COc1ccc(-c2n[nH]c(C)c2Oc2ccccc2)c(O)c1	none
Cc1[nH]nc(-c2ccc(OC(C)C)cc2O)c1Oc1ccccc1	none
COC(=O)C1=C(C)Nc2nc(SC)[nH]c(=O)c2C1c1ccc(Cl)cc1 (centres undefined)	none
O=C(Cn1c(=O)n(-c2ccc(F)cc2F)c(=O)c2sccc21)NCCC1=CCCCC1	none
Cc1ccc2nc(-c3cc(N=Cc4cccc([N+](=O)[O-])c4O)ccc3O)[nH]c2c1	ST2 IL33 inh 36%
C=C(C)CN(CC)Cc1cc(OC)c(OC)c(OC)c1	none
CCOC(=O)N1CCC(NC(CC)c2ccnn2C)CC1 (centres undefined)	none
Cc1ccc(CN2CCCN(S(=O)(=O)c3ccc(Br)s3)CC2)cc1	ST2 IL33 inh 35.0%
Cc1ccc(C)c(NS(C)(=O)=O)c1	none
Fc1ccc(N2CCN(C3=CC(N4CCN(c5ccc(F)cc5)CC4)C4COC3O4)CC2)cc1 (centres undefined)	none
O=c1c(-c2ccccc2F)coc2cc(O)cc(O)c12	none
CCSc1nc2c(c(=O)[nH]1)C(c1ccc(F)cc1)C1=C(CC(C)(C)CC1=O)N2 (centres undefined)	none
COc1ccc(NC(=O)O[C@@H]2CO[C@H]3[C@@H]2OC[C@@H]3NC(=O)Nc2cccc(C#N)c2)cc1	ST2 IL33 inh 66.0%
Cn1c(=O)c2c(SCC(=O)Nc3ccccc3)nc(-c3ccco3)nc2n(C)c1=O	none
Cn1c(=O)[nH]c(=O)c2c1nc(N1CCCC1)n2CCSc1nnnn1-c1ccccc1	none
c1ccc(-c2ncn(C[C@@H]3CCCO3)c2-c2cccc(Cn3cccn3)c2)cc1	none
Cc1ccccc1Cn1cc(S(=O)(=O)CC(=O)N2CCc3ccccc32)c2ccccc21	none
Cc1cc(C)n(C(=O)c2ccccc2F)n1	none
O=C(CNS(=O)(=O)c1ccc(Br)s1)N1CCN(Cc2ccccc2)CC1	none
CCO/C=C1\c2cc([N+](=O)[O-])ccc2-c2c1cc([N+](=O)[O-])cc2[N+](=O)[O-]	ST2 IL33 inh 54%
CCOC(=O)C1(Cc2ccccc2)CCCN(C(=O)C#Cc2ccccc2)C1 (centres undefined)	ST2 IL33 inh 42%
CCC(c1ccccc1)c1nc(-c2ccncc2)no1 (centres undefined)	none
CC(C)CSc1nc2c(c(=O)[nH]1)C(c1ccc(Br)cc1)C1=C(CCCC1=O)N2 (centres undefined)	none
N#CSCc1ccc([N+](=O)[O-])cc1	none
CC1CN(C)C(C)c2c1oc1ccc([N+](=O)[O-])cc21 (centres undefined)	ST2 IL33 inh 43.0%
COc1ccc(OC)c(-c2cc(C(=O)Nc3sc4c(c3C#N)CCC4)no2)c1	none
CCc1nnc(NC(=O)c2sc3nc4c(cc3c2N)CCCCC4)s1	none
C(=C\Sc1ccccn1)/Sc1ccccn1	none
COc1ccc(C(=O)Nc2nc3ccc(S(C)(=O)=O)cc3s2)c(OC)c1	none
CCCOc1ccc2oc(=O)c3c(c2c1)CCCN3C(=O)CN1CCN(c2ncccn2)CC1	none
CC(=O)N1CCc2cc(N=Cc3cc([N+](=O)[O-])ccc3O)ccc21	none
CCOC(CNc1nc(-c2ccc(C)cc2)nc2ccccc12)OCC	none
Cc1ccc(-n2c(SCC(=O)N3CCCCCC3)nc3c(c2=O)SCC3)cc1	none
Cc1nc2ncccn2c1-c1csc(Nc2cccc([N+](=O)[O-])c2)n1	ST2 IL33 inh 37%
COC(=O)c1c(C)oc2cc(Br)c(OC(=O)c3ccccc3)cc12	none
CCC(O)(CC)c1ccccc1O	none
Cc1nc2sccn2c1C(=O)N1[C@H]2CCNC[C@@H]1CC2	none
CN1C(=O)C(CC(=O)NCc2ccon2)(Cc2ccccc2)c2ccccc21 (centres undefined)	none
COc1cccc(CN(C)Cc2nc3ccc(C)cc3[nH]2)c1O	none
COc1cccc(Nc2nc(-c3ccc(F)cc3)cs2)c1	none
